# LmPK inhibitor = blocks Leishmania mexicana pyruvate kinase activity; purified LmPK, Kinase-Glo ATP luminescence, 1 h; actives 0.37% (n = 290,000); Potency, µM (series often up to 57.5 µM), hits mostly inhibitors
# Target sequence (Q27686 whole entry, looked up): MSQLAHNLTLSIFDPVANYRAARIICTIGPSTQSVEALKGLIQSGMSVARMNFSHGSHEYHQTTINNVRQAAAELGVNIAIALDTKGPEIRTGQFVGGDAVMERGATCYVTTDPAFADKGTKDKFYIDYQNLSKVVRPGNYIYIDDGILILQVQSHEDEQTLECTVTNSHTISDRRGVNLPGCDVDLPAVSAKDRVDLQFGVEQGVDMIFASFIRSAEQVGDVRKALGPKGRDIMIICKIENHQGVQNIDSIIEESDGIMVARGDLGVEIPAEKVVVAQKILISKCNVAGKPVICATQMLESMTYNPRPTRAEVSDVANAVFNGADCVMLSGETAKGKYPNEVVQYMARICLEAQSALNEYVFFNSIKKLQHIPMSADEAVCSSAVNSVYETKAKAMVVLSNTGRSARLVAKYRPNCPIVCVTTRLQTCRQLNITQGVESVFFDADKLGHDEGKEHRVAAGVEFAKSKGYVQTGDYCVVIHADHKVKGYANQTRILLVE
#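 ATP generated from ADP (0.1 mM) and PEP (0.5 mM) by 0.1 nM LmPK over 1 h at room temperature (pH 7.2 imidazole buffer) was detected by coupled luciferase luminescence. Values were normalized to uninhibited and no-enzyme wells.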
# Sm TGR block = inhibitors of Schistosoma mansoni thioredoxin glutathione reductase. Q962Y6. purified TGR, DTNB reduction, TNB absorbance 405 nm. Potency, µM (titrated, usually from 114 µM), most hits filed as inhibitors. actives 3% (n = 360,000); note: nearly all actives have a fitted effect of over 60% in size
#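 First, TGR (20 nM dispensed) and NADPH were mixed with compound. Second, a 15 min room-temperature incubation followed. Third, further NADPH and then DTNB were added to start the reaction. Finally, TNB absorbance was monitored kinetically.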
# RE007 growth inh = less growth of the S. pombe RE007 Vpr strain. S. pombe RE007 Vpr strain, BacTiter-Glo ATP luminescence, 24 h. Potency, µM (doses to about 92.2 µM), usual class: inhibitors. actives 0.21% (n = 360,000). AID 651644; active = well fitted falling curve with a large enough effect; inconclusive = small, poorly fitted or top-dose-only effect; inactive = no such curve, though single readings can be large or run the other way; note: nearly all actives have a fitted effect of over 50% in size
#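 Fission yeast strain RE007, carrying one chromosomally integrated HIV-1 vpr copy, was seeded at OD 0.01 in PMG+AL medium with 23 nL pinned compound. After 24 h at 30 °C and 99% humidity, viability was read by BacTiter-Glo luminescence.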
# TbPYK inhibitor = blocks Trypanosoma brucei pyruvate kinase. Q57TT1. TbPYK enzyme, Kinase-Glo Plus ATP luminescence, 45 min. Potency, µM (doses to about 76.8 µM), usual class: inhibitors. actives 0.12% (n = 410,000); note: nearly all actives have a fitted effect of over 50% in size
#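 Enzyme and substrate buffer are dispensed first and compound is pin-transferred. ADP at 130 uM final then starts the reaction, which runs 45 min at room temperature. Detection reagent is added for 10 min before luminescence is imaged.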
# SARS PLP yeast = inhibitors of SARS-CoV papain-like protease in yeast; S. cerevisiae expressing SARS-CoV PLpro, growth rescue; Potency, µM (doses to about 32.9 µM), hits mostly activators; actives 0.19% (n = 330,000); AID 485353; calls by dose curve; note: nearly all actives have a fitted effect of over 55% in size
# NS1 function inh = influenza NS1 inhibition; AID 2326; actives 0.4% (n = 270,000); Potency, µM (highest dose often 46.1 µM); calls by dose curve; note: actives are rising curves; nearly all actives have a fitted effect of over 50% in size
#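 Recovery from NS1-induced slow growth read by OD600 in budding yeast switched to galactose assay medium (pH 6.0, -URA) at 1:100 dilution. Compound 23 nl per well; the matching strain lacking NS1 serves as control.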
# Hits are given with their value; . = inactive; ? = inconclusive; / = no result shown; [ ] = remark or other dose. In the library only some 3.3% were active in any assay of this set; here they are far more common. Unless noted, calls come from the whole dose curve; as a rule, active = well fitted curve in the direction sought with a large enough effect; inconclusive = small, poorly fitted or top-dose-only effect, or another doubt; inactive = no such curve, though single readings can be large; an effect the other way counts as inactive or inconclusive.
SMILES,LmPK inhibitor,Sm TGR block,RE007 growth inh,TbPYK inhibitor,SARS PLP yeast,NS1 function inh
Cc1ccc(CNC(=O)C2CC(c3cc(C(F)(F)F)cc(C(F)(F)F)c3)=NO2)o1 (stereo unspecified),.,17.8µM,.,.,.,.
COC(=O)c1c(C(=O)OC)c(-c2ccc(C)cc2)n2c1CCC2,.,.,.,.,.,.
Cn1c(C(=O)NCc2cccc(F)c2)cc2cc(S(=O)(=O)N3CCCCC3)ccc21,/,.,/,.,/,/
Oc1ccc(/C=N/Nc2nccnc2Cl)c(O)c1,13µM,.,.,?,3.2µM,.
O=S(=O)(NCC(c1ccco1)S(=O)(=O)c1cccs1)c1ccc(Cl)cc1 (stereo unspecified),/,0.1µM,/,.,/,/
O=C(N/N=C/c1cc([N+](=O)[O-])ccc1Cl)c1cc(-c2ccccc2)nc2ccccc12,.,.,.,.,.,.
O=C(CSc1nccn1-c1cccc(Cl)c1)Nc1cccc2ccccc12,/,.,/,.,/,/
COc1cc(/C=C2\C(=O)NC(=O)N(c3ccccc3)C2=O)c([N+](=O)[O-])cc1OC,.,1.6µM,.,?,.,?
CN(C)c1ccc(C(=O)n2nnc3ccccc32)cc1,.,.,.,.,.,.
O=C(N/C=C/c1ccco1)Nc1cccc(Cl)c1,.,45µM,.,.,.,.
Cc1ccc(SC(CC(=O)c2ccc(C)cc2)C(=O)O)cc1 (stereo unspecified),.,12.6µM,.,.,.,.
CCc1ccc(-n2c(O)c(C=NCCN(CC)CC)c(=O)[nH]c2=O)cc1,.,22.4µM,.,.,.,.
O=[N+]([O-])c1ccc2c(N=Nc3ccc4ccccc4c3O)c(O)cc(S(=O)(=O)O)c2c1,/,/,/,/,/,.
O=S(=O)(NCC(c1cccs1)S(=O)(=O)c1ccccc1)c1ccccc1 (stereo unspecified),/,0.316µM,/,.,/,/
Cc1ccc(C(=O)OCn2ncc(Cl)c(Cl)c2=O)cc1,.,4µM,50µM,.,.,.
O=[N+]([O-])c1ccc(Cl)c2c1C1C=CCC1C(c1ccccn1)N2 (stereo unspecified),.,20µM,.,.,.,.
CC(=O)N1CCc2c(sc3c2c(=O)n(-c2ccccc2C)c(=O)n3CC(=O)Nc2ccccc2)C1,/,.,/,.,/,/
c1ccc(-c2onc(-c3ccco3)c2-c2ccc3c(c2)OCO3)cc1,.,50µM,.,.,.,.
O=C(c1ccccc1)C1CC1c1ccccc1 (stereo unspecified),/,/,18µM,.,/,/
CCN1C=CC(=C2C(=O)c3ccccc3C2=O)C=C1,13µM,.,?,?,.,.
O=C(Oc1ccccc1)N1CCC2(CC1)CCN(c1ccccn1)CC2,/,/,/,.,/,/
CC1(C)Cc2c(C#N)c(N)sc(=S)c2CS1,.,31.6µM,.,?,.,.
CCOC(=O)c1ccc(NC(=O)Cn2ncc(Cl)c(Cl)c2=O)cc1,.,18µM,.,.,.,.
CCCCSCCCNC(=O)CS(=O)Cc1nc(-c2cccc(C)c2)oc1C (stereo unspecified),.,45µM,.[3.69 µM],/,.,.
COC(=O)c1ccc(CS(=O)(=O)c2ccc(F)cc2)o1,.,22.4µM,.,.,.,.
SMILES,LmPK inhibitor,Sm TGR block,RE007 growth inh,TbPYK inhibitor,SARS PLP yeast,NS1 function inh
CCN1CCN(C(c2ccc(OC)cc2)c2c(O)cc(C)n(CCOC)c2=O)CC1 (stereo unspecified),/,10µM,/,.,/,/
CC1(C)S[C@@H]2[C@H](C(=O)O)N=C(Cc3ccccc3)N2[C@H]1C(=O)O,/,/,/,/,/,.
COc1ccccc1N1CCN(CC(=O)c2c(C)[nH]c3ccccc23)CC1,.,31.6µM,.,.,.,.
CCNC(=O)CN(c1ccc(Cl)cc1)S(=O)(=O)c1ccccc1,.,.,.,.,.,.
CCC(=O)NC(c1cccs1)c1cc([N+](=O)[O-])c2cccnc2c1OC (stereo unspecified),/,39.8µM,/,.,.,/
Cc1ccc(C)c(OCCCC(=O)NC2CCCCC2)c1,.,.,.,.,.,.
COc1cc2c(cc1OC)CN(C(=O)c1ccc(Br)o1)CC2,.,40µM,.,.,.,.
Cc1cccc(OCC(=O)Nc2ccc(N3CCCC3)cc2)c1C,.,32µM,.,.,.,.
Cc1noc(-c2ccc(NCc3ccccc3)c([N+](=O)[O-])c2)n1,/,.,/,.,/,/
Oc1ccc(Cl)c2cccnc12,/,/,.,.,/,/
Cc1cccc(C)c1NC(=O)Cn1c(=O)n(Cc2ccco2)c(=O)c2ccc(C(=O)NC3CCCC3)cc21,/,.,/,.,/,/
C=C(C)CNC(=S)Nc1cccc(S(=O)(=O)NC2=NCCC2)c1,.,56µM,.,.,.,.
Cc1cc(O)c(CN2CCN(c3ccc(F)cc3)CC2)c2oc(=O)cc(C)c12,/,.,/,.,/,/
C[C@H](CO)N1C[C@H](C)[C@@H](CN(C)S(C)(=O)=O)Oc2c(NC(=O)Nc3ccc4c(c3)OCO4)cccc2C1=O,/,/,.,.,.,/

# Bioassay records as filed in PubChem BioAssay.
